# About 820 (0.26%) of roughly 320,000 compounds were called active. The list comes from a sample in which actives are over-represented; it also holds similar structures and randomly drawn compounds. A number with no mark means an inactive call.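 Rule for the calls: active = activation above the mean activation of all tested compounds plus 3 SD, per screening run (cut at about 20% in these data); inactive = the rest.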
# Target: Vasopressin V1a receptor (Homo sapiens) (UniProt P37288)
# Assay: agonists of human V1a receptor, primary screen, counter-screen for OXTR agonist project, fluorescence, CHO-V1R cells (AID 2797);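 note: signal is peak over basal fluorescence ratio across a 100 second FLIPR read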
# Conditions: Fluo-8 calcium fluorescence, agonist mode, at 3 µM, active compounds read high, 0% DMSO, 100% 3 nM vasopressin
# Sequence of Vasopressin V1a receptor (Homo sapiens) (P37288 whole entry, looked up): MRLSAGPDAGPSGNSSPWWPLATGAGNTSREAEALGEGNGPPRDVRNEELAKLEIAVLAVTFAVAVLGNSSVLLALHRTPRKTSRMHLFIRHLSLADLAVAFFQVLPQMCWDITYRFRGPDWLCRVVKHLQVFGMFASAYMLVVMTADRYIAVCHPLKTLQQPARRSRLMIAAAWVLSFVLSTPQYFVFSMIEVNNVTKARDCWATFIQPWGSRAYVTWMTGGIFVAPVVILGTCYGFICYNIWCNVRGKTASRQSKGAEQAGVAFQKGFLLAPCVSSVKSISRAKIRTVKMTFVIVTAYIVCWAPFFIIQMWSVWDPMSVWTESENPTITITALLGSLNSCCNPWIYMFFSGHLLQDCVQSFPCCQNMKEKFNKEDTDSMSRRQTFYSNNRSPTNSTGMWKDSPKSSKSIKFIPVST
row,SMILES,activation
1,N#CC1(NC(=O)COC(=O)CCN=C2NS(=O)(=O)c3ccccc32)CCCCC1,0.74%
2,COc1ccc2c(c1)C(=O)Nc1cc(Cl)ccc1N2,3.78%
3,Cc1cc(C)nc(NS(=O)(=O)c2ccc(N3C(=O)C4CCCCC4C3=O)cc2)n1 (configuration not stated),1.65%
4,Cc1cc(C)cc(OCC(=O)NC(C)c2ccccc2)c1 (configuration not stated),-1.15%
5,c1ccc2c(c1)OCC(CNc1ncnc3nc[nH]c13)O2 (configuration not stated),102% (active)
6,O=C(/C=C/c1ccc(OCc2c(F)cccc2Cl)cc1)N1CCOCC1,2.69%
7,Cc1ccc(CN2CCN(c3ccccc3Cl)CC2)o1,-0.73%
8,CC1CCN(CC(O)COc2ccc(C(=O)c3ccccc3)cc2)CC1 (configuration not stated),1.88%
9,CCOc1ccc(Cn2nnc(C(=O)NCc3ccccc3)c2N)cc1,27.1% (active)
10,CCCC(C)C(=O)Nc1ccc(NC(C)=O)cc1 (configuration not stated),1.31%
11,COc1cccc2cc(C(N)=O)/c(=N\NC(=O)c3ccccc3)oc12,1.9%
12,O=C(CCCN=C1NS(=O)(=O)c2ccccc21)OCC(=O)c1ccc(F)c(F)c1,22.6% (active)
13,COc1ccc(OC)c(NC(=O)COC(=O)Cc2ccsc2)c1,-0.12%
14,COc1ccccc1C1=CC(=O)CCC1,-0.32%
15,O=C(O)/C=C/c1ccc(OCCCF)cc1,0.21%
16,CCC(C(=O)Nc1ccc(C(C)C)cc1)c1ccccc1 (configuration not stated),40.7% (active)
17,Cc1ccc(CNC(=O)c2ccc3c(c2)S(=O)(=O)c2ccccc2C3=O)cc1,-0.95%
18,Cn1nccc1NC(=O)CC(CC(=O)O)c1ccccc1 (configuration not stated),-0.62%
19,O=C(/C=C/c1ccc2c(c1)OCCO2)c1ccc(O)cc1,1.07%
20,O=C1Nc2ccccc2/C1=C/c1ccnc2ccccc12,3.16%
21,CCSc1nc(C)c(CCOc2cccc(C)c2)c(=O)[nH]1,-0.28%

row,SMILES,activation
1,CCOc1ccc(C2=CC(c3ccccc3)n3ncnc3N2)cc1 (configuration not stated),0.49%
2,O=C(CN1CCCCCC1)Nc1ccc(S(=O)(=O)N2CCCCC2)cc1,0.94%
3,CC(C)CC1(C)NC(=O)N(CC(=O)Nc2ccc3c(c2)OCCO3)C1=O (configuration not stated),1.53%
4,Cc1cccn2c(=O)c(/C=C(\C#N)C(N)=O)c(N3CCCCCC3)nc12,-0.28%
5,CCN1/C(=C\c2ccc3ccccc3[n+]2CC)Sc2cc(C)ccc21,20.7% (active)
6,Cc1ccccc1NC(=O)NCC1CCN(Cc2cccc(Cl)c2)CC1,3.18%
7,CN(C)c1ccc(/C=C2\NC(=S)N(Cc3ccccc3)C2=O)cc1,70.8% (active)
8,O=C(c1ccccc1)c1ccc(OCC(O)CN2CCCC2)cc1 (configuration not stated),22.4% (active)
9,COc1cc(NS(=O)(=O)c2ccc(NC(=S)NC(=O)c3ccccc3)cc2)nc(OC)n1,-0.14%
10,COc1ccc(CCNc2cc(C)nc3c(-c4ccc(Cl)cc4)c(C)nn23)cc1OC,-0.66%
11,CC(C)(C)S(=O)(=O)c1ccccc1-c1noc(-c2ccccc2)c1C(N)=O,0.13%
12,COc1ccc(C(=O)NC(=S)NC2CCCCC2)cc1,-0.74%
13,O=C1C=CN2CCCC2CC1 (configuration not stated),0.74%
14,Cc1c(Br)cc(C(=O)N2CCCCCC2)c(C)c1C,-1.61%
15,CCc1noc(C)c1C(=O)NNC(=O)c1ccc(F)cc1,0.87%
16,CCOc1ccc2[nH]c3nc(SCC(=O)NC4CCCC4)nnc3c2c1,1.39%
17,O=C(Cc1ccc(Cl)cc1)NC(=S)Nc1ccccc1O,47.5% (active)
18,CCC(C(=O)Nc1ccc2c(c1)OCCO2)c1ccccc1 (configuration not stated),1.12%
19,CCN1CCN(C(=O)CN(C)S(=O)(=O)c2ccc3ccccc3c2)CC1,0.47%
20,CCC(C)C(=O)Nc1cc([N+](=O)[O-])ccc1Cl (configuration not stated),-0.34%
21,COc1ccc(NC(=O)CN(Cc2ccccc2)S(C)(=O)=O)cc1OC,0.58%

row,SMILES,activation
1,Cc1nc2scc(-c3cccs3)c2c(=O)n1N,-0.59%
2,COc1cc(NC(=O)COC(=O)c2cc(S(=O)(=O)N3CCOCC3)ccc2F)cc(OC)c1,1.44%
3,CCOC(=O)c1c(S(=O)(=O)Nc2ccc(CN3CCC(C)CC3)cc2)c(C)n(C)c1C,0.65%
4,Cc1cccc(-c2nc3ccccc3c(=O)n2NC(=O)Cc2ccc(Cl)cc2)c1,4.01%
5,CN1/C(=C\C=C2\N=C(c3ccc(F)cc3)OC2=O)C(C)(C)c2ccccc21,2.99%
6,Brc1ccc(C2=CC(c3ccco3)n3ncnc3N2)cc1 (configuration not stated),9.25%
7,CCOC(=O)c1c(NC(=O)CSc2nnc(CNc3ccc(C)cc3C)o2)sc(C)c1C,0.01%
8,CCNC(=O)CC1C(=O)N(c2ccc(OC)cc2)C(=S)N1CCc1ccncc1 (configuration not stated),-0.58%
9,CCN(CC)c1ccc(/C=N/NC(=O)c2cnccn2)c(O)c1,20.8% (active)
10,COC(=O)c1sc(-c2ccc(C(C)(C)C)cc2)cc1NC(=O)/C=C/C(=O)O,28.5% (active)
11,Cn1c2ccccc2c(=O)c2c(=O)n(Cc3ccco3)c(COc3ccccc3)nc21,2.23%
12,Fc1cccc(Cl)c1COc1ccc(-c2nnco2)cc1,25.1% (active)
13,CCOc1ccc(C(=O)Nc2ccc(S(=O)(=O)NCC3CCCO3)cc2)cc1OCC (configuration not stated),1.35%
14,COc1cc(OC)c(N2CC(C(=O)Nc3cc(Cl)ccc3N3CCOCC3)CC2=O)cc1Cl (configuration not stated),2.59%
15,CC(C)=CCCC(C)CN1CCC(n2nccc2NC(=O)c2ccccc2)CC1 (configuration not stated),0.01%
16,O=C(CN1C(=O)CCC1=O)Nc1ccc(S(=O)(=O)N2CCOCC2)cc1,0.29%
17,Cc1ccc(C(=O)NNC(=O)C(C)Oc2ccc3ccccc3c2)o1 (configuration not stated),0.2%
18,Cc1cnc(C(=O)OCc2c(C)cc(C(C)(C)C)cc2C)cn1,-0.09%
19,O=C(CSc1ncnc2sccc12)N1CCN(C(=O)c2cccs2)CC1,1.53%
20,O=C(COc1ccc(Cl)cc1)NC(=S)Nc1ccccc1N1CCOCC1,3.48%

# Reference: PubChem BioAssay AID2797 (The Scripps Research Institute Molecular Screening Center, 2010)
